PLK1 PBD inh: qHTS for Inhibitors of PLK1-PDB (polo-like kinase 1 - polo-box domain): Primary Screen; Potency, µM, most hits filed as inhibitors; 2.8% of 360,000 active; Plk1 PBD binding of FITC phosphopeptide, fluorescence polarization; AID 720504, 2013; further: series mostly up to about 57 µM; nearly all actives have a fitted effect of over 65% in size
BAZ2B inh: qHTS Assay for Inhibitors of BAZ2B. AlphaScreen BAZ2B-H3K14Ac peptide displacement. 4.4% of 360,000 active. Bromodomain adjacent to zinc finger domain protein 2B (Homo sapiens), Q9UIF8. Potency, µM (highest dose often 114 µM), usual class: inhibitors; further: nearly all actives have a fitted effect of over 60% in size
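Inhibition is scored as reduced AlphaScreen emission. The BAZ2B/b-H3(5-23)K14Ac complex (50 nM each) in PBS pH 7.4, 0.01% Tween-20 meets compound (up to 110 uM) for 30 min at RT before bead addition.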
VDR inh: Inhibitors of the vitamin D receptor (VDR): qHTS; Vitamin D3 receptor (Homo sapiens), P11473; VDR-SRC2-3 peptide fluorescence polarization, 2 h; Potency, µM, hits mostly inhibitors; 0.93% of 400,000 active; AID 504847, 2011
Target sequence (P11473 whole entry, looked up): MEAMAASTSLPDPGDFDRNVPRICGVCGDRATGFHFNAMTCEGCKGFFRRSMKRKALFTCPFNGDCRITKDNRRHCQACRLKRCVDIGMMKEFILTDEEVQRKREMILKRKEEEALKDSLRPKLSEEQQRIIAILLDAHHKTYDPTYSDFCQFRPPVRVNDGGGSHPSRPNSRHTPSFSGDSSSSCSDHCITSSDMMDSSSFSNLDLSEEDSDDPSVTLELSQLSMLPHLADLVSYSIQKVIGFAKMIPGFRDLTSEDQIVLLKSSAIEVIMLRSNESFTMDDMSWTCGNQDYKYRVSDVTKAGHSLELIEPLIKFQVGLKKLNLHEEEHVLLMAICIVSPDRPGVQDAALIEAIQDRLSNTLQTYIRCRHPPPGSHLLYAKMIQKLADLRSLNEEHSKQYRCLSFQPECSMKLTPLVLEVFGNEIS
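Fluorescence polarization assay measuring small-molecule disruption of VDR binding to the coregulator peptide SRC2-3. Compounds were pin-transferred (23 nl) into the reagent mix and incubated 2 h at room temperature before reading.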
JMJD2A Tudor: qHTS Assay for Inhibitors of JMJD2A-Tudor Domain. 4.4% of 390,000 active. AID 504339, 2011. Potency, µM (top dose mostly 114 µM), most hits filed as inhibitors. Lysine-specific demethylase 4A (Homo sapiens), O75164. AlphaScreen JMJD2A-Tudor / H3K4me3 peptide binding; further: nearly all actives have a fitted effect of over 50% in size
HP1b chromo inh: HTS for Inhibitors of HP1-beta Chromodomain Interactions with Methylated Histone Tails. AlphaScreen HP1-beta / biotin-H3K9me3 peptide binding. Potency, µM (doses to about 114 µM), hits mostly inhibitors. 0.56% of 390,000 active; further: nearly all actives have a fitted effect of over 70% in size
Target sequence (P83916 whole entry, looked up): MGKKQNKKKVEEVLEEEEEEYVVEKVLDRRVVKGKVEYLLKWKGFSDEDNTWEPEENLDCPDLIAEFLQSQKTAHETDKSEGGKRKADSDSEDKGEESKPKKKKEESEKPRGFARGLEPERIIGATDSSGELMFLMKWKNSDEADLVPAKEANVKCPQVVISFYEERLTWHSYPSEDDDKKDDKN
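AlphaScreen: HP1-beta (50 nM) preformed 30 min with biotin-H3(1-18)K9me3 peptide (50 nM) in PBS pH 7.4, 0.01% Tween-20. Compound added for 30 min at RT, then streptavidin donor/nickel chelate acceptor beads (10 ug/mL) for 30 min.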
L3MBTL1 inh: qHTS Assay for the Inhibitors of L3MBTL1 | Lethal(3)malignant brain tumor-like protein 1 (Homo sapiens), Q9Y468 | AlphaScreen L3MBTL1–H3K9me1 peptide binding | Potency, µM (highest dose often 57.1 µM), hits mostly inhibitors | 0.66% of 230,000 active; further: nearly all actives have a fitted effect of over 60% in size
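Read-out is AlphaScreen signal from streptavidin donor and nickel chelate acceptor beads (10 ug/mL final each) bridging L3MBTL1 (50 nM) and biotinylated K9-monomethylated H3(1-15) peptide (75 nM), after 30 min compound exposure at room temperature.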
Hits are given with their value; n = inactive; u = inconclusive; x = not tested or not shown; [ ] = dose if it differs, or a comment. A selection: hits, their analogues and other compounds. The true share with any hit is near 6.9%. The call rests on the fitted dose curve; in most records, active means well fitted curve in the direction sought with a large enough effect; inconclusive means small, poorly fitted or top-dose-only effect, or another doubt; inactive means no such curve, though single readings can be large; an effect the other way counts as inactive or inconclusive.

SMILES | PLK1 PBD inh | BAZ2B inh | VDR inh | JMJD2A Tudor | HP1b chromo inh | L3MBTL1 inh
Cc1ccc(C)c(N2CCN(c3ncnc4onc(C)c34)CC2)c1 | x | n | n | n | n | x
O=C(Nc1ccc(Cl)c(C(F)(F)F)c1)c1ccc2c(c1)CCN2S(=O)(=O)c1ccccc1 | x | n | n | n | n | x
C/C=C1/CN2CC[C@]34C(=C(C=O)[C@@H]1C[C@H]23)Nc1c(O)cccc14 | x | x | n | x | x | x
CC(C)(C)N1C(=O)NC(=O)/C(=C\c2ccc3c(c2)CCN3CCCCl)C1=O | u | u | n | 40µM | u | x
Cc1ccc(-n2sc3ccccc3c2=O)cc1 | 0.95µM | 7.9µM | 3.2µM | 7.1µM | u | n
O=c1c2ccccc2sn1-c1ccc(Cl)cc1 | 3µM | x | x | x | x | x
Cc1ccc(-c2nnc(C)c(N3CCCC3)n2)cc1 | n | n | n | n | n | n
NC(=O)C[N+]1(CC#CC(O)(c2ccccc2)c2ccccc2)CCCC1 | n | n | n | 31.6µM | n | x
N#C/C(=C/c1ccc(O)c(O)c1)C(N)=S | x | x | 40µM | x | x | x
COc1ccc(CN2C(=O)NC(=O)/C(=C/c3ccc([N+](=O)[O-])o3)C2=O)cc1 | x | 14µM | x | x | x | x
O=C(Cc1ccccc1)c1ccccn1 | n | x | n | 3.55µM | n | x
C[N+]1=C2CCCCCN2C(O)(c2ccccc2)C1 (configuration not stated) | n | n | n | 45µM | n | n
COC1(C)CC(c2ccccc2)c2c(c3ccccc3oc2=O)O1 (configuration not stated) | x | x | n | x | x | x
Clc1ccccc1C(c1ccccc1)(c1ccccc1)n1cccn1 | x | x | n | x | x | x
CNC(=S)N(C)CCc1cc2c(c(OC)c1C=C1C(=O)NC(=O)NC1=O)OCO2 | u | u | n | n | n | n
COc1ccc(Cc2c(O)[nH]c(=S)[nH]c2=O)cc1 | 27µM | n | n | u | n | n
CC[C@H](C)C(=O)O[C@@H]1[C@H](O)[C@@H]2[C@H](CN3C[C@@H](C)CC[C@@H]3[C@@]2(C)O)[C@@H]2C[C@@]34O[C@@]5(O)[C@@H](OC(=O)[C@](C)(O)CC)CC[C@@]3(C)[C@H]5[C@H](OC(C)=O)[C@@H](OC(C)=O)[C@H]4[C@]12O | x | x | n | x | x | x
CCOC(=O)CSc1nn(-c2ccccc2)c(=S)s1 | n | n | n | n | n | x
O=C(Oc1ccc(Cl)cc1)N1CCOCC1 | 10.6µM | n | 79.4µM | u | n | n
Oc1cccc2cccnc12 | x | 10µM | n | u | n | x
COc1ccccc1N1CCN(Cc2ccc3c(c2)OCO3)CC1 | n | x | n | 20µM | u | x
N#Cc1ccc(CN2CCC3(CC2)CCN(C(=O)Oc2ccccc2)CC3)cc1 | x | x | n | x | x | x
CCOC(=O)c1c(C)n(CCN2CCN(C)CC2)c2ccc(OC)cc12 | n | n | n | 18µM | u | n
Cn1c(O)c(C2=NN(C(=O)CCl)C(c3ccccc3)C2)c(=O)n(C)c1=O (configuration not stated) | n | n | n | 22.4µM | n | n
CC(C)C(OC(=O)c1ccco1)C(=O)NCc1ccco1 (configuration not stated) | 26.7µM | n | n | 79.4µM | u | x
SMILES | PLK1 PBD inh | BAZ2B inh | VDR inh | JMJD2A Tudor | HP1b chromo inh | L3MBTL1 inh
COC(=O)CSc1n[nH]c(=S)s1 | 19µM | n | n | u | 28µM | n
C=C1C/C(=C\C)C(=O)O[C@@H]2CCN3CC=C(COC(=O)[C@@]1(C)O)[C@H]23 | x | x | n | x | x | x
CCN1C[C@]2(COC)CC[C@H](O)[C@@]34[C@@H]5C[C@H]6[C@@H](OC)[C@H]5[C@](O)(C[C@@H]6OC)[C@@](O)([C@@H](OC)[C@H]23)[C@@H]14 | x | x | n | x | x | x
COc1ccc(CCn2c(NN=C3CCCCC3)nc3c2c(=O)[nH]c(=O)n3C)cc1 | u | n | n | n | n | x
CC1(C)CC2CC(C)(CN2S(=O)(=O)c2cccc(C(=O)OCC(=O)NC(N)=O)c2)C1 (configuration not stated) | n | n | n | n | n | n
COc1cc2c(cc1OC)C(C)N(C(=O)c1nccnc1C(=O)O)CC2 (configuration not stated) | n | u | n | 50µM | n | n
O=C(O)C(O)(c1ccccc1)C1CCCCC1 (configuration not stated) | n | n | n | n | n | n
O=C1NC(=O)C(CCc2ccncc2)(CCc2ccncc2)C(=O)N1Cc1ccc(F)cc1 | u | n | n | n | n | n
Fc1ccc(CNCCc2ccccc2)cc1 | n | x | n | 22.4µM | u | n
CCc1cccc(NC(=O)Cn2c(=O)oc3cc(S(=O)(=O)N4CCOCC4)ccc32)c1 | n | n | n | n | n | x
Cc1ncc2n1-c1ccc(Cl)cc1C(c1ccccc1F)=NC2O (configuration not stated) | x | x | n | x | x | x
Cc1ccc(NC(=O)Cn2c(=O)oc3ccccc32)cc1C | 21µM | n | u | u | n | n
COc1cc2c(cc1OC)C(C)NCC2 (configuration not stated) | n | n | n | n | n | n
CC[N@+]1(C)CCC[C@@H](OC(=O)C(O)(c2ccccc2)c2ccccc2)C1 | x | x | n | x | x | x
COc1ccc(N2CCN(CCCNC(=O)c3cnn(-c4ccc(F)cc4)c3-n3cccc3)CC2)cc1 | x | u | n | 45µM | n | x
CCN1C(=O)NC(=O)/C(=C\c2cn(CC(=O)N3CCCCC3C)c3ccccc23)C1=O (configuration not stated) | u | n | n | n | n | x
CN(C(=O)Oc1cccc2cccnc12)c1ccccc1 | n | n | n | n | n | n
c1cc2c(cc1CN1CCNCC1)OCO2 | n | n | n | n | n | x
CC(C)(C)n1cccc1/C=C1\C(=O)NC(=O)N(c2ccccc2)C1=O | 24µM | n | n | n | n | n
Cn1c(=O)oc2cc(NC(=O)CCl)ccc21 | n | n | n | n | n | x
CCOC(=O)[C@]12Cc3cc(Cl)ccc3[C@H]1N(C1CCCCC1)C(=O)c1cc(OC)ccc12 | 2.12µM | x | x | x | x | x

Assay outcomes deposited in PubChem by National Center for Advancing Translational Sciences (NCATS).
